Results on 103 compounds are retold here after PubChem BioAssay AID1259343 (VanderVen Lab, College of Veterinary Medicine, Cornell …, 2017).

SMILES strings stand for the structures. About 2,900 (47%) of roughly 6,200 compounds were called active. So high a share suggests a set chosen from earlier hits. The list shows a part of the results. A number with no mark means an inactive call. Cut-off read from the data, not from the text of the source: active = inhibition above about 50%; inactive = the rest.

A short description of this experiment: Mycobacterium tuberculosis growth inhibition, primary screen (AID 1259343). The conditions noted are these: inhibition: at 10 µM, active compounds read high; outcome: 10 uM.
In the case of `BrC12CC3CC(C1)CC(c1nnc(-c4ccco4)o1)(C3)C2`, the inhibition (as a rule, the drop in the measured response relative to a control, in per cent) is 23.4%.

Take `COc1ccc(OCCN2CCN(c3ccc([N+](=O)[O-])cc3)CC2)cc1`: the inhibition is 90.8% (active).

As to `O=C(Cc1cccs1)Nc1ncc(Cc2ccc(F)c(F)c2)s1`, the inhibition was 44.8%.

With `O=C(NCCOc1ccc(C(F)(F)F)cc1)C1CSc2ccccc2O1` (stereo not drawn), the inhibition is 77.1% (active).

For the compound `CCCCCc1nnc(NC(=O)Cc2ccccc2)s1`, the inhibition was 89.6% (active).

On to `CCOc1ccc(-c2ccnc(N3CCN(C(=O)C(=O)OC)CC3)n2)cc1`, for which the inhibition is 53.2% (active).

As for `O=C(Nc1ccccc1)c1cc(C2CCCN(C(=O)C/C=C/c3ccccc3)C2)on1` (stereo not drawn), the inhibition is 43%.

Regarding `Nc1nc(Cl)cc(N2CCN(Cc3ccc4c(c3)OCCO4)CC2)n1`, the inhibition is 6.34%.

For `Cn1cnnc1SCC(=O)Nc1ccc2c(c1)OC(F)(F)O2`, the inhibition was 16.7%.

For the compound `Fc1ccc(SCCc2ccncc2)cc1`, the inhibition was 57.7% (active).

Consider `CCCCCn1c(=O)c2c(nc3n2CC(C)CN3C2CCCCC2)n(C)c1=O` (stereo not drawn), for which the inhibition was 92.2% (active).

In the case of `Oc1ccc(Br)cc1C=Nn1cc(-c2ccccc2)[nH]c1=S`, the inhibition is 25.5%.

Consider `O=C1N=C2OC(C(=O)Nc3cccc(Cc4ccccc4)c3)=CN2CCN1`, for which the inhibition is 91.3% (active).

As for `N#Cc1ccccc1CNc1ccc(Br)cc1F`, the inhibition is -19.6%.

Consider `CN(Cc1nc(-c2ccc3c(c2)OCO3)no1)CC1COc2ccccc2O1` (stereo not drawn), for which the inhibition result is “inactive”.

Take `Cc1nn(CO)c(C)c1Sc1ccc(Br)cc1`: the inhibition is 36.4%.

`CCCc1oc2cc(O)ccc2c(=O)c1Oc1ccccc1`: the inhibition is 80.2% (active).

For the compound `CCCOC(=O)c1cc(Br)ccc1NC(=O)c1ccc(C)nc1`, the inhibition was 8.93%.

Take `Cc1c(Br)c(C(F)(F)F)nn1CC(=O)Nc1ccc(Oc2cc([N+](=O)[O-])cc([N+](=O)[O-])c2)cc1`: the inhibition was 61.4% (active).

For the compound `CCCn1cc(SCC(=O)N2CCc3ccccc32)c2ccccc21`, the inhibition is 16.9%.

In the case of `O=C(COc1ccc(Cl)cc1)N1CCC(c2nc(-c3ccc(Cl)cc3F)no2)CC1`, the inhibition is 64.9% (active).

On to `Fc1ccccc1Nc1nc(COc2cccc(Cl)c2)cs1`, for which the inhibition is 75.5% (active).

Take `Cc1csc(NC(=O)C(C)Oc2cccc(Cl)c2)n1` (stereo not drawn): the inhibition was 81.2% (active).

`CC(C)c1ccc(OP(N)(=O)Oc2ccccc2F)cc1` (stereo not drawn): the inhibition is 12.2%.

As to `c1ccc2c(c1)[I+]c1ccccc1-2`, the inhibition was 101% (active).

Turning to `Cc1ccc(CC2CCCN(c3cn[nH]c(=O)c3Cl)C2)cc1` (stereo not drawn), the inhibition is 41.4%.

Consider `CC(NC(=O)c1cc(Cl)ccc1F)c1ccc(Cl)s1` (stereo not drawn), for which the inhibition is 41.4%.

Regarding `CCc1ccccc1NS(=O)(=O)c1cc(Cl)cnc1N`, the inhibition is 1.41%.

With `CCc1ccc(/C=C/S(=O)(=O)Nc2onc(C)c2C)cc1`, the inhibition was 68.3% (active).

`COc1ccc(CN2CCN(c3ncnc4c3cnn4-c3ccccc3)CC2)cc1F`: the inhibition is 82.1% (active).

As for `NC1=NC(c2cccc(Cl)c2)n2c(nc3ccccc32)N1` (stereo not drawn), the inhibition is 56.7% (active).

Consider `Clc1ccc(-c2csc3ncnc(Sc4nnnn4C4CC4)c23)cc1`, for which the inhibition is -14.2%.

`Cc1ccccc1C1c2ccsc2CCN1C(C)C(=O)N1CCCN(S(=O)(=O)c2ccc(C(C)(C)C)cc2)CC1` (stereo not drawn): the inhibition was 77.4% (active).

For the compound `O=C(NCc1ccco1)c1cc(-c2cccs2)on1`, the inhibition is 35.1%.

Consider `Cc1ccc(F)cc1NC(=O)CN(C)Cc1ccccc1F`, for which the inhibition was 86.7% (active).

For the compound `O=C1CCCN1CCC1CCN(Cc2nc(-c3ccc(Cl)cc3)no2)CC1`, the inhibition is 74% (active).

In the case of `Cc1cc(=O)[nH]c(-n2nc(C)cc2NC(=O)c2ccc3ccccc3c2)n1`, the inhibition was 94.6% (active).

On to `O=C1N(c2ccc3c(c2)OCO3)C(c2ccc(Cl)cc2)C1(F)F` (stereo not drawn), for which the inhibition was 89.3% (active).

As for `Cc1cc(C(=O)N(CCCN(C)C)c2nc3ccc(Cl)cc3s2)nn1C`, the inhibition was 30.6%.

For the compound `Cc1cc(NC(=O)c2ccc(F)c(F)c2)n(-c2nc3c(c(=O)[nH]2)CCC3)n1`, the inhibition was -20.9%.

As to `COc1ccc(CNC(=O)c2ccc(Br)cn2)cc1`, the inhibition was 14.4%.

`Cc1cccc(OCCN(C)c2cnn(-c3ccc(F)cc3F)c(=O)c2Cl)c1`: the inhibition is 14.4%.

`O=C(/C=C/c1ccc(-c2cccc([N+](=O)[O-])c2)o1)N1CCCCC1`: the inhibition is 80.3% (active).

Regarding `Cc1ccc(C2CC2C(=O)NC(C)c2nc(C3CCCC3)no2)s1` (stereo not drawn), the inhibition is 29.8%.

Turning to `O=C1C(=Cc2ccc(Br)s2)CCc2ccccc21`, the inhibition is 0.54%.

For the compound `CC(C)c1ccc(CCNC(=O)CNc2ccc(C#N)c(Cl)c2)cc1`, the inhibition was 2.06%.

`Fc1cccc(F)c1-c1nc(CSc2nccc(C(F)(F)F)n2)cs1`: the inhibition is 51.8% (active).

As to `CCCCCNC(=O)N1CC2C3CCC(C3)C21` (stereo not drawn), the inhibition was 28.6%.

On to `O=C(O)c1csc(-c2cnn(-c3ccccc3)n2)n1`, for which the inhibition was 33.6%.

`Clc1cccc(CSc2nnc(-c3ccc4c(c3)OCO4)o2)c1`: the inhibition was 41.6%.

As for `CC(Sc1n[nH]c(-c2cccs2)n1)c1ccc(F)cc1F` (stereo not drawn), the inhibition is 10.1%.

As for `Fc1cccc(CSc2ncnc3c2nnn3Cc2ccccc2F)c1`, the inhibition was 29.2%.

On to `O=C(Nc1cccc(-c2cccc(Cl)c2)c1)C1CCN(C(=O)C2CCCO2)CC1` (stereo not drawn), for which the inhibition is 9.39%.

For `Cc1cc(C(=O)N2CCC(C(=O)Nc3ccc(Oc4ccccc4F)cc3)CC2)c(C)o1`, the inhibition entry is “inactive”.

As to `Cc1oc(-n2cccc2)c(C#N)c1C(=O)NC1CCC(C)CC1` (stereo not drawn), the inhibition was 77.2% (active).

Turning to `NC(=O)COc1ccc(C(=O)N2CCc3sccc3C2)cc1`, the inhibition was 67% (active).

Consider `CCOC(=O)C(CC)Sc1ncnc2c1nnn2-c1ccc(F)cc1` (stereo not drawn), for which the inhibition is 36.5%.

Take `CNS(=O)(=O)c1cc(NC(=O)CNC(=O)C2CCCCC2)ccc1C`: the inhibition is 8.53%.

Take `S=C(NCC1CCCO1)N1CCc2ccccc2C1` (stereo not drawn): the inhibition is 19.9%.

As to `CC(C)(C)c1csc(-c2cccc(OCC(N)=O)c2)n1`, the inhibition was 35.2%.

Take `COC(=O)c1ccc(CN(Cc2ccc(C)o2)C2CC2)o1`: the inhibition is 66.2% (active).

In the case of `Brc1ccccc1C1N=C(c2ccccc2)NO1` (stereo not drawn), the inhibition is 67.1% (active).

For `O=S(=O)(Nc1ccc(F)c(Cl)c1)c1ccc(Br)s1`, the inhibition is 24.5%.

Consider `Cc1cccc(N/C=c2\c(C)c(C#N)c3nc4ccccc4n3c2=O)c1`, for which the inhibition is -34.9%.

For `O=C(CSc1nnc(Cc2ccccc2)o1)c1ccc2ccccc2c1`, the inhibition was 67.7% (active).

As to `O=C(C1CC1)N1CCC(NCc2ccc(-c3cccc(Br)c3)s2)CC1`, the inhibition was 44.8%.

On to `Cc1sc(NN=Cc2cccc(O)c2)nc1-c1ccccc1`, for which the inhibition is 94.2% (active).

Regarding `Clc1ccc(-c2csc(NCC3CCCO3)n2)c(Cl)c1` (stereo not drawn), the inhibition is 77.3% (active).

Take `CCc1ccc(CNc2ccc(CNc3ncn[nH]3)cc2)cc1`: the inhibition is 91.1% (active).

Turning to `CCCCCCCCN=C1NC(=O)CS1`, the inhibition was 95.8% (active).

As to `C#Cc1ccc(CN2CCC(C(=O)Nc3ccc(Oc4ccccc4)nc3)CC2)cc1`, the inhibition was -2.94%.

For `COc1ccc(C(=O)Nc2nc(-c3ccccc3)cs2)cc1`, the inhibition was 22.9%.

Turning to `Cc1ccc(-c2csc(N)n2)cc1`, the inhibition was 101% (active).

Take `c1ccc2c(c1)oc1c(N3CCCCCC3)ncnc12`: the inhibition is -12.7%.

For `O=C(O)CCCSc1ncnc2sc3c(c12)CCCC3`, the inhibition is 51% (active).

With `O=c1c2ccccc2nnn1CSc1ccc(F)cc1`, the inhibition was 72.2% (active).

As to `O=S(=O)(Nc1ccc(SC(F)F)cc1)c1ccc(F)c(F)c1`, the inhibition is 96.8% (active).

On to `COc1c(O)cc(O)cc1O`, for which the inhibition is 19.6%.

Turning to `Cc1cccc(Cn2nc(-c3ccc(F)cc3)c3sc(C)nc3c2=O)c1`, the inhibition is 94% (active).

Turning to `Cc1ccc(NS(=O)(=O)c2ccc(F)cc2[N+](=O)[O-])c(F)c1`, the inhibition was 50.2% (active).

As for `O=[N+]([O-])c1cccnc1Oc1ccc(Oc2ccccc2)cc1`, the inhibition is 94.5% (active).

For the compound `CC(O)c1cccc(OCc2ccc(S(=O)(=O)C(F)F)cc2)c1` (stereo not drawn), the inhibition was 88.2% (active).

`N#Cc1c(SCc2ccccc2)n[nH]c1-c1cccs1`: the inhibition was 37.8%.

On to `CCCc1cc(NCc2cccnc2)n2ncc(-c3ccccc3)c2n1`, for which the inhibition is 13.7%.

In the case of `CCNC(=O)c1ccccc1OCc1cccc(Br)c1`, the inhibition was 19.8%.

On to `C=C(C)C1Cc2c(ccc(C(=O)O)c2O)O1` (stereo not drawn), for which the inhibition is 48.9%.

Turning to `CCCCc1noc(CNc2cc(C(=O)NCC(F)(F)F)ccc2C)n1`, the inhibition was 46.7%.

For the compound `COCCOc1nc(-c2ccc(C(F)(F)F)cc2)n(-c2ccc(NC(=O)C(Cl)c3ccccc3)cc2)n1` (stereo not drawn), the inhibition is 19.5%.

For the compound `COCCn1c(=S)[nH]c2sc3c(c2c1=O)CCC(C)C3` (stereo not drawn), the inhibition was -21.7%.

Consider `O=S(CSc1nc(Br)ns1)c1nc(Br)ns1` (stereo not drawn), for which the inhibition was 102% (active).

On to `Nn1ccc2nc3ccn(CCC4=CCCCC4)c(=O)c3cc2c1=O`, for which the inhibition is 85.4% (active).

With `O=S(=O)(Nc1ccccc1Br)c1ccc(Br)s1`, the inhibition is 83.3% (active).

For `Cc1ccc(N=C2NN=C(c3cc(F)ccc3F)CS2)c(C)c1`, the inhibition was 31.9%.

For the compound `CCCCc1nnc(NC(=O)N2CCc3ccccc3C2)s1`, the inhibition was 33.5%.

As for `COc1cccc(Oc2ccc3c(C4CC4)noc3n2)c1`, the inhibition is 93% (active).

For `CCCCc1ccc(NC(=O)CSc2n[nH]c(=O)c3cc(-c4ccco4)nn23)cc1`, the inhibition is 98.1% (active).

Turning to `Cc1cc(N)n(-c2cc(C(F)(F)F)ccc2Cl)n1`, the inhibition is 0.14%.

Regarding `O=C(NC1CC1c1ccccc1)C1(c2ccccc2)CCC1` (stereo not drawn), the inhibition was 38.3%.

For `Cc1cc(/C=C/c2ccc3cc(N(C)C)ccc3[n+]2C)c(C)n1-c1ccccc1`, the inhibition is 48.1%.

As for `CC(C)c1ccc(C(=O)Nc2nnc(C(C)C)s2)cc1`, the inhibition is 90% (active).

As for `N#CCc1cc(-c2ccc(Cl)cc2)on1`, the inhibition is 72.6% (active).

Turning to `Cc1cc(C)c(C#N)c(N2CCN(Cc3ccc(Cl)cc3)CC2)n1`, the inhibition is 47.2%.

Turning to `COC(=O)c1ccc(CN(Cc2ccco2)Cc2ccc(C)s2)o1`, the inhibition is 73.9% (active).
